Measured values published in PubChem BioAssay (NCI).
Compounds without any hit were thinned out: in the full panel of roughly 79,000, 15% have a hit. The source made the active and inactive calls. Rule as the data show it: active = growth inhibition above about 70%; inactive = the rest.

Tests used:
[1] = NCI Yeast Anticancer Drug Screen. Data for the rad50 strain (AID 155);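 also: 0% = growth of vehicle-only cultures of the same strain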; conditions: S. cerevisiae rad50 strain growth inhibition; at 50.0 µM; stronger effect = higher value
In short: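 Readout: growth inhibition relative to vehicle-treated cultures. Compound exposure was carried out in a genetically defined yeast strain deficient in DNA damage repair.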

[2] = NCI Yeast Anticancer Drug Screen. Data for the mec2-1 strain (AID 157); conditions: S. cerevisiae mec2-1 strain, at 50.0 µM, stronger effect = higher value
In short: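 Vehicle-treated cultures served as reference for growth inhibition of compound-exposed mec2-1 yeast.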

[3] = NCI Yeast Anticancer Drug Screen. Data for the sgs1 mgt1 strain (AID 161);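 also: 0% = growth of cultures given vehicle only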; conditions: S. cerevisiae sgs1 mgt1 strain, at 50.0 µM, stronger effect = higher value
In short: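 Test agents were incubated with a DNA-repair-mutant yeast strain. Growth was then read and compared against vehicle-treated controls.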

[4] = NCI Yeast Anticancer Drug Screen. Data for the cln2 rad14 strain (AID 165);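 also: 0% = growth equal to vehicle treated cultures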; conditions: S. cerevisiae cln2 rad14 strain, at 50.0 µM, stronger effect = higher value
In short: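 Each compound was tested on cln2 rad14 yeast. Inhibition of growth was calculated against vehicle-exposed controls.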

[5] = NCI Yeast Anticancer Drug Screen. Data for the bub3 strain (AID 167); conditions: S. cerevisiae bub3 mutant strain, at 50.0 µM, stronger effect = higher value
In short: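 Readout: yeast growth inhibition, expressed relative to vehicle-only wells. The test organism is a mutant strain from a panel with lesions in DNA repair or checkpoint genes.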

[6] = NCI Yeast Anticancer Drug Screen. Data for the mlh1 rad18 strain (AID 175); conditions: S. cerevisiae mlh1 rad18 strain growth inhibition; at 50.0 µM; stronger effect = higher value
In short: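 Vehicle-treated cultures served as the reference for growth inhibition in a yeast strain carrying DNA damage repair alterations exposed to each compound.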

Measured: growth inhibition

NC(=O)NNC/C(Cl)=C(\Cl)C(=O)O
inactive: [1] -1.65% | [2] -19.4% | [3] 8.7% | [4] 16.9% | [5] 5.5% | [6] 2.85%

CCCCC(=O)N1SC(NC(=O)OC)=Nc2ccccc21
active: [5] 92.4% | [6] 76.2%
inactive: [1] 61% | [2] 42.4% | [3] 61.8% | [4] 67.2%

CCC[C@H](C)[C@H]1NC(=O)[C@@H](NC(=O)[C@@H](CC(C)C)N(C)C(=O)C2CCCN2C(=O)[C@H](C)O)[C@@H](C)OC(=O)[C@H](CC(C)C)N(C)C(=O)[C@@H]2CCCN2C(=O)[C@H](CC(C)C)NC(=O)[C@@H](C)C(=O)[C@H](C(C)C)OC(=O)C[C@@H]1O (stereo partly drawn)
inactive: [1] 21.2% | [2] 9.35% | [3] -5.9% | [4] 26.3% | [5] -20.9% | [6] -54%

O=C1C(O)=C(c2ccccc2)C12CSC1(CS2)C(=O)C(O)=C1c1ccccc1 (stereo not drawn)
inactive: [1] 4.45% | [2] -1.55% | [3] -12.9% | [4] 5.4% | [5] 6.05% | [6] 17.3%

CC(C=O)C1CCCCC1 (stereo not drawn)
inactive: [1] 9.15% | [2] 10.1% | [3] 0.6% | [4] 7.4% | [5] 8.95% | [6] 5.6%

Cc1ccccc1NC(=O)CSC#N
inactive: [1] 10.2% | [2] 7.35% | [3] 1.7% | [4] 20.1% | [5] -12.6% | [6] 8.75%

Cc1cccc(NC(=O)c2c(Cl)c(Cl)c(Cl)c(Cl)c2C(=O)O)c1C
inactive: [1] 9.8% | [2] 2% | [3] 2.6% | [4] -35.5% | [5] 5.8% | [6] 8.95%

O=C(Nc1c(Cl)cccc1Cl)OCc1ccco1
inactive: [1] 7.5% | [2] -10.6% | [3] 24.1% | [4] 3.15% | [5] 23.4% | [6] 19.6%

O=C(O)c1ccn(-c2cccc(-n3ccc(C(=O)O)n3)n2)n1
inactive: [1] -1.05% | [2] -17.1% | [3] 2.25% | [4] -47.7% | [5] -15.4% | [6] -7.1%

O=C(Nc1ccc(Br)cc1C(F)(F)F)C(F)(F)F
inactive: [1] 6% | [2] -5.7% | [3] -2.15% | [4] -28.9% | [5] 1.9% | [6] -16.2%

OC(C/C=N/N=C/CC(O)(C(F)(F)Cl)C(F)(F)Cl)(C(F)(F)Cl)C(F)(F)Cl
inactive: [1] 36% | [2] 28.3% | [3] 31.7% | [4] 35.2% | [5] 34.5% | [6] 34.1%

O=C(Nc1cc(-c2ccccc2)[nH]n1)c1ccccc1Cl
inactive: [1] 22.1% | [2] 16.6% | [3] 60.5% | [4] 31.2% | [5] 42.1% | [6] 28.3%

Fc1cccc(-c2nnc(-c3cccc(F)c3)o2)c1
inactive: [1] 12.7% | [2] -10.1% | [3] -6.9% | [4] -38% | [5] -2.65% | [6] -4.85%

Nc1ncnc2nc(-c3ccc(C(=O)c4cccc([N+](=O)[O-])c4)cc3)[nH]c12
inactive: [1] 1.85% | [2] 6.35% | [3] -7.5% | [4] -5.4% | [5] 14.6% | [6] -13.2%

OC1(c2ccc(-c3ccccc3)cc2)c2ccccc2-c2ccccc2C1(O)c1ccc(-c2ccccc2)cc1 (stereo not drawn)
inactive: [1] 6.45% | [2] -5.95% | [3] -2.2% | [4] 2% | [5] 6.3% | [6] 7.05%

O=C1CSc2nc3c(Cl)cc(Cl)cc3c(=O)n21
inactive: [1] 15.7% | [2] 24.6% | [3] 54.1% | [4] 8.2% | [5] 30.2% | [6] 46.1%

CCCCn1c(=S)[nH]c2c(=O)n(C)c(=O)n(C)c21
inactive: [1] 4.95% | [2] 4.3% | [3] 7.55% | [4] -14.4% | [5] -7.35% | [6] 4%

Nc1ccc2c(c1)Cc1cc(O)ccc1-2
inactive: [1] 19.1% | [2] -8.75% | [3] 1.45% | [4] 6.3% | [5] 9.9% | [6] 4.35%

COc1ccc(C(=O)/C=C/c2ccc(OCCCOc3ccc(/C=C/C(=O)c4ccc(OC)cc4)cc3)cc2)cc1
inactive: [1] -7.3% | [2] -19.9% | [3] 3.6% | [4] -24.6% | [5] -19.9% | [6] -27.4%

CCN(CC)Cc1cc(Nc2ccnc3ccc4nn(C)nc4c23)ccc1O
inactive: [1] -16.4% | [2] -19.4% | [3] -28.1% | [4] 4.45% | [5] 6.65% | [6] -1.75%

CC(=O)OC(CCN(C)C)c1ccccc1 (stereo not drawn)
inactive: [1] -1.35% | [2] -7.5% | [3] 0.6% | [4] -34.1% | [5] 24% | [6] -5.45%

CCN(CC)CCN1C(=O)NC2(CCCCC2)C1=O
inactive: [1] 19.5% | [2] -0.8% | [3] 18.8% | [4] 16% | [5] 10.6% | [6] 20.8%

CCCCCCCCCCCCCC(=O)OCCN(C)C
inactive: [1] 4.1% | [2] -2.6% | [3] 7.7% | [4] -32.6% | [5] -14.4% | [6] -12.4%

O=S(=O)(O/C(=C(\OS(=O)(=O)C(F)(F)C(F)(F)C(F)(F)C(F)(F)F)c1ccccc1)c1ccccc1)C(F)(F)C(F)(F)C(F)(F)C(F)(F)F
inactive: [1] -6% | [2] -14.1% | [3] -23.4% | [4] -18.1% | [5] 7.9% | [6] -5.85%

CN(C)c1ccc(/C=C2\Cc3ccccc3C2=O)cc1Br
inactive: [1] 19.6% | [2] -8% | [3] 1.45% | [4] 0.95% | [5] -8.55% | [6] 12.4%

CN(C)CCN(C(=Nc1ccccc1)N1CCCC1)c1ccccc1
inactive: [1] -18.7% | [2] -30.8% | [3] -30.4% | [4] 17.1% | [5] 0.45% | [6] 4.5%

COc1cc(/C=C2\C=Nc3ccccc32)ccc1O
inactive: [1] 27.8% | [2] 23.9% | [3] 38% | [4] 20.3% | [5] 40.3% | [6] 35.7%

CC1CC(c2ccccc2)Nc2nc3ccccc3n21 (stereo not drawn)
inactive: [1] 5.65% | [2] 3.45% | [3] -4.7% | [4] 7.95% | [5] 5.65% | [6] -14.3%

C=CCCCCCCCCC(=O)NCC1CC1
inactive: [1] -10.8% | [2] -7.1% | [3] 2.5% | [4] -44.8% | [5] -27.9% | [6] -4.75%

Cc1ccc(S(=O)(=O)Nc2ccccc2-c2nc3c(Cl)ccc(Cl)c3c(=O)o2)cc1
inactive: [1] 33.6% | [2] 0.15% | [3] 41.5% | [4] -10.3% | [5] -5.45% | [6] 10.7%

OC(CCc1ccco1)CCc1ccco1
inactive: [1] 19.9% | [2] 6.6% | [3] 11.5% | [4] 1.4% | [5] 10.7% | [6] 14.1%

CC(=O)Nc1cc2ccccc2c(Br)n1
inactive: [1] -14.9% | [2] 6.55% | [3] -4.65% | [4] -13.1% | [5] -9.95% | [6] -6.15%

CC(c1ccccc1)n1cnc2c(=S)nc[nH]c21 (stereo not drawn)
inactive: [1] 17.1% | [2] -20.9% | [3] -7.55% | [4] 3.35% | [5] -5.85% | [6] -9.95%

C=C(CN(CC)CC)C1(c2ccccc2)CC2(CCCC2)C(=O)O1 (stereo not drawn)
inactive: [1] 20.9% | [2] 23.9% | [3] 1.15% | [4] 3.6% | [5] 10.2% | [6] 5.65%

COc1ccc2c(c1)C[N+](C)(C)[B-]O2
inactive: [1] -1.6% | [2] -1.55% | [3] 5.45% | [4] -8.65% | [5] 2.1% | [6] 6.75%

CC(CCOCC1CO1)OCC1CO1 (stereo not drawn)
inactive: [1] 13.8% | [2] -17.4% | [3] 3.85% | [4] 14.8% | [5] -17.5% | [6] 22.6%

O=C(O)C1C2CCC(O2)C1C(=O)NCc1cccnc1 (stereo not drawn)
inactive: [1] 23.1% | [2] -3.8% | [3] -11.7% | [4] -9.9% | [5] -11% | [6] 2.85%

Cc1c(NC=O)c(=O)n(-c2ccccc2)n1C
inactive: [1] -10.8% | [2] -33% | [3] 32.9% | [4] 3.65% | [5] 14.4% | [6] 33.7%
